Test results taken from PubChem BioAssay AID1903 (Southern Research Specialized Biocontainment Screening …, 2009).
Out of some 310,000 compounds screened, about 1,200 (0.39%) were called active. How the calls were made is not given here. These entries were drawn from the full list. Entries with a potency or affinity are not part of this list.

Target: Large T antigen (Simian virus 40) (UniProt P03070)
Test: SV40 large T antigen inhibitors, biochemical (AID 1903)
Settings: SV40 large T antigen ATPase/helicase inhibition assay; at 20 µM; active compounds read high

Large T antigen (Simian virus 40), sequence (P03070 whole entry, looked up): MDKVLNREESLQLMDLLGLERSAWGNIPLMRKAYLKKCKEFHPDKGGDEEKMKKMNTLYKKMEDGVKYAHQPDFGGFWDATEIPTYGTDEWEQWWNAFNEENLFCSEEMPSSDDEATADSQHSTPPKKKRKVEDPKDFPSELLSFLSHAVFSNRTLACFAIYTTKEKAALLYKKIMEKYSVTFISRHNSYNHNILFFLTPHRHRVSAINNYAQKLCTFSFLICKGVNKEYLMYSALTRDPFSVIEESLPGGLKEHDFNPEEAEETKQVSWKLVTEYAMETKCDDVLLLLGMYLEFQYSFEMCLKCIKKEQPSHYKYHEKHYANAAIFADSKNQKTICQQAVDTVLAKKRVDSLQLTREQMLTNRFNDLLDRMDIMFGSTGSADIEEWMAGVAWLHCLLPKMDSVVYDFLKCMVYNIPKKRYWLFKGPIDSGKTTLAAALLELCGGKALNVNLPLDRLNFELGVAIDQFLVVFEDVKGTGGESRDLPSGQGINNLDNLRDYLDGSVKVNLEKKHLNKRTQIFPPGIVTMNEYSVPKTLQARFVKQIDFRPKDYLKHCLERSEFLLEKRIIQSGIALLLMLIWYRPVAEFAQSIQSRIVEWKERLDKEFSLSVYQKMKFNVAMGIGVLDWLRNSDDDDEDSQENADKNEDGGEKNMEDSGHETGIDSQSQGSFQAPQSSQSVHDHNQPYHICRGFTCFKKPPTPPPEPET

inhibition, inactive:
Cc1ccsc1C(=O)OCC(=O)NCc1ccc2c(c1)OCO2 20.1%
O=C(O)C1CC=CCC1C(=O)N1CCCC1 (configuration not stated) -0.98%
O=C1NC(=O)/C(=C\c2ccsc2)N1 2.09%
COCOc1cc(O)c2c(=O)c(OCOC)c(-c3ccc(OCOC)c(OCOC)c3)oc2c1 7.99%
COc1c(-c2ccc(O)c(O)c2)oc2cc(O)cc(O)c2c1=O 9.05%
CCn1c(SCC(=O)Nc2nccs2)nnc1-c1ccc(S(=O)(=O)N2CCCCCC2)cc1 -0.295%
Cc1ccc(S(=O)(=O)N2CCCC(C(=O)NCC3CCCO3)C2)cc1 (configuration not stated) 3.23%
CN1CCN(S(=O)(=O)c2ccc(Cl)cc2)CC1 0.99%
O=S(=O)(c1ccc(Cl)cc1)N1CCCCCC1 20.7%
CC1CN(S(=O)(=O)c2ccccc2)C(C)CN1S(=O)(=O)c1ccccc1 (configuration not stated) 8.4%
Cc1ccc(S(=O)(=O)N2CCN(S(=O)(=O)c3ccccc3)C2)cc1 6.18%
CCCN(CCC)C(=O)Cc1coc2ccc3ccccc3c12 3.36%
Cc1cc2cc(CNC(=O)Nc3ccccc3)ccc2n1C 4.59%
O=C1NCCN/C1=C\C(=O)c1ccc(Cl)cc1 12.3%
CCOc1ccc(NC(=O)COn2nnc3ccc(S(=O)(=O)N4CCOCC4)cc32)cc1 11.2%
CCOc1ccccc1-c1c2cc(O)c(=O)cc-2oc2cc(O)c(O)cc12 15.8%
O=c1cc(-c2ccccc2[N+](=O)[O-])oc2ccccc12 1.45%
Cc1c2cc(O)c(=O)cc-2oc2cc(O)c(O)cc12 57.6%
COc1ccc(OC)c(-c2c3cc(O)c(=O)cc-3oc3cc(O)c(O)cc23)c1 73.4%
CCOc1ccccc1NC(=O)CSc1nnc(CNC(=O)c2cc(OC)c(OC)c(OC)c2)o1 5.49%
COc1ccccc1CNC(c1ccccc1)c1ccccc1 21.1%
COc1ccc(C2NC(c3ccc(OC)c(OC)c3OC)C(C)C(=O)C2C)c(OC)c1OC (configuration not stated) -0.23%
CCc1c(C)nc(N)nc1Cl 10.9%
CCOC(=O)C(Sc1cc(C)nc(N)n1)C(C)=O (configuration not stated) 7.31%
O=C1C=C(Nc2ccc(Cl)cc2)CC(c2ccco2)C1 (configuration not stated) 24.2%
O=C1C=C(Nc2cccc(O)c2)CC(c2ccco2)C1 (configuration not stated) 6.63%
COc1ccccc1-c1ocnc1C(=O)N1CCN(S(=O)(=O)c2ccc(NC(C)=O)cc2)CC1 4.74%
